Test results from PubChem BioAssay (Tox21).
Inconclusive results are not listed. Active and inactive are the calls of the source. Unless noted, calls follow the shape of the dose curve; as a rule, active = well fitted curve in the direction sought with a large enough effect in the repeat runs; inconclusive = weak or mixed curves; inactive = no such curve, though single readings can be large; an effect the other way counts as inactive or inconclusive.

Legend:
[1] = qHTS assay to identify small molecule antagonists of the estrogen related receptor (ERR) signaling pathway from Tox21 library - cell viability counter screen (AID 1224834); also: nearly all actives have a fitted effect of over 30% in size
How it was run: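 Seeded ERR cells were rested 6 h at 37 C/5% CO2 before compounds, positive and negative controls or DMSO were added. Incubation continued for 17.5 h, and viability was then quantified by CellTiter-Fluor fluorescence.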

[2] = target: Luciferin 4-monooxygenase (Photinus pyralis) (UniProt P08659); test: qHTS assay to identify small molecule inhibitors of firefly luciferase (AID 1224835); also: nearly all actives have a fitted effect of over 25% in size; also: potency is read from the fitted curve at half-maximal effect
Sequence of Luciferin 4-monooxygenase (Photinus pyralis) (P08659 whole entry, looked up): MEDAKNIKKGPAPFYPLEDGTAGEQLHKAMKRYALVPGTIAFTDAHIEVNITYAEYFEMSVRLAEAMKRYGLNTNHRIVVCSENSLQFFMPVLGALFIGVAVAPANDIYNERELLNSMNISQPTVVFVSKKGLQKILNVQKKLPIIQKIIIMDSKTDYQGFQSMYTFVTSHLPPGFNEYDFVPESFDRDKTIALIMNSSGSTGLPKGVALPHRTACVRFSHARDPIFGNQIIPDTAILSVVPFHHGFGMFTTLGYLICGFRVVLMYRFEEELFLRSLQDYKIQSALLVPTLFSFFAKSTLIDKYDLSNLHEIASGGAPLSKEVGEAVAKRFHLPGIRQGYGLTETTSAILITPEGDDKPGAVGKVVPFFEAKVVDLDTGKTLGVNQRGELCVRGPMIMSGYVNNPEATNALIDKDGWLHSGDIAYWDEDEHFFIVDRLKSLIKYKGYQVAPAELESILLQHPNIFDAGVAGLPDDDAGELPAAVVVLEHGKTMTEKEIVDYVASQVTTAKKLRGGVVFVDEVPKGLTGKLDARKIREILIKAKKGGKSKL
How it was run: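 Quantitative HTS format; KM concentrations of both substrates. Purified P. pyralis FLuc activity quantified from luminescence images.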

[3] = qHTS assay to identify small molecule agonists of the constitutive androstane receptor (CAR) signaling pathway - cell viability counter screen (AID 1224836); also: nearly all actives have a fitted effect of over 45% in size
How it was run: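 Compound titrations (15 concentrations) went onto HepG2-CYP2B6-hCAR cells 4 h after seeding, alongside PK11195 at a final 0.75 uM; a 23 h, 37 C/5% CO2 incubation preceded CellTiter-Fluor viability measurement.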

[4] = qHTS assay to identify small molecule antagonists of the constitutive androstane receptor (CAR) signaling pathway - cell viability counter screen (AID 1224837); also: nearly all actives have a fitted effect of over 45% in size
How it was run: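 To flag cytotoxic false antagonists, HepG2 hCAR/CYP2B6-2.2kb cells were treated 23 hr with 15-concentration compound series and 50 nM CITCO at 37 C/5% CO2; CellTiter-Fluor fluorescence was the measured end point.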

[5] = target: Nuclear receptor subfamily 1 group I member 3 (Homo sapiens) (UniProt Q14994); test: qHTS assay to identify small molecule antagonists of the constitutive androstane receptor (CAR) signaling pathway (AID 1224838);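 also: HepG2 cells stably expressing hCAR with CYP2B6 luciferase reporter stimulated by CITCO; nearly all actives have a fitted effect of over 40% in size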
Sequence of Nuclear receptor subfamily 1 group I member 3 (Homo sapiens) (Q14994 whole entry, looked up): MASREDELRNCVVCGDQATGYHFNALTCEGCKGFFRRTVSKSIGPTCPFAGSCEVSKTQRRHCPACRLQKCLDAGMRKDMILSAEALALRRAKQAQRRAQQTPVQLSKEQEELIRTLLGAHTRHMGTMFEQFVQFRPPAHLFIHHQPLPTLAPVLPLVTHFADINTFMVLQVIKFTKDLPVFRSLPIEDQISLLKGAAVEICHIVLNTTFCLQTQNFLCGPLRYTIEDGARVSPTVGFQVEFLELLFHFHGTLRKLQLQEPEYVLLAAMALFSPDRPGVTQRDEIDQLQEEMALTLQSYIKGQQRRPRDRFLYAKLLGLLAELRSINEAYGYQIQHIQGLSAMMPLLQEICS
How it was run: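 Human hepatoma HepG2 cells expressing hCAR and a CYP2B6 promoter (2.2 kb) luciferase construct; compound titration (15 points) with 50 nM CITCO final, 24 h at 37 C/5% CO2; luminescence via ONE-Glo after 30 min at room temperature.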

[6] = target: Nuclear receptor subfamily 1 group I member 3 (Homo sapiens) (UniProt Q14994); test: qHTS assay to identify small molecule agonists of the constitutive androstane receptor (CAR) signaling pathway (AID 1224839); also: nearly all actives have a fitted effect of over 15% in size; also: potency is read from the fitted curve at half-maximal effect;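 as to activation: HepG2 cells stably carrying human CAR and a CYP2B6 luciferase reporter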
How it was run: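 In this screen, CAR-driven CYP2B6 promoter activity is measured by luminescence in HepG2-CYP2B6-hCAR cells after 24 h with test compounds and 0.75 uM PK11195 (final concentration).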

[7] = qHTS assay to identify small molecule antagonists of the estrogen related receptor signaling pathway with the pleiotropic PPARgamma coactivator (PGC) from Tox21 10K library - cell viability counter screen (AID 1224840; active = well fitted cell-killing curve with a large enough effect in the repeat runs, not every such curve was filed as active; also: nearly all actives have a fitted effect of over 40% in size)
How it was run: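 Seeded PGC/ERR cells (2,000/well, 6 h, 37 C/5% CO2) get compound by pin tool; 17.5 h incubation at 37 C; CellTiter-Fluor added, 30 min, fluorescence measured.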

[8] = qHTS assay to identify small molecule antagonists of the estrogen related receptor signaling pathway with the pleiotropic PPARgamma coactivator (PGC) from Tox21 10K library (AID 1224841; call rule not given here; also: actives are mostly falling curves and most rising ones were filed inactive; nearly all actives have a fitted effect of over 50% in size)
How it was run: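 Test chemicals dissolved in DMSO were applied to pre-incubated (6 h) PGC/ERR cells at 2,000 cells/well for an 18 h, 37 C treatment; reporter luminescence was then read using One-Glo.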

[9] = qHTS assay to identify small molecule agonists of the estrogen related receptor signaling pathway with the pleiotropic PPARgamma coactivator (PGC) from Tox21 10K library (AID 1224842); also: nearly all actives have a fitted effect of over 15% in size
How it was run: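 PGC/ERR reporter cells (NTP line) were seeded 2,000 per well, rested 6 h at 37 C/5% CO2, then pin-dosed with compounds in DMSO for 18 h at 37 C; luciferase read by One-Glo luminescence after 30 min at room temperature.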

[10] = target: Thyrotropin receptor (Homo sapiens) (UniProt P16473); test: qHTS assay to identify small molecule agonists of the thyroid stimulating hormone receptor (TSHR) signaling pathway (AID 1224843; calls by dose curve; also: nearly all actives have a fitted effect of over 45% in size)
Sequence of Thyrotropin receptor (Homo sapiens) (P16473 whole entry, looked up): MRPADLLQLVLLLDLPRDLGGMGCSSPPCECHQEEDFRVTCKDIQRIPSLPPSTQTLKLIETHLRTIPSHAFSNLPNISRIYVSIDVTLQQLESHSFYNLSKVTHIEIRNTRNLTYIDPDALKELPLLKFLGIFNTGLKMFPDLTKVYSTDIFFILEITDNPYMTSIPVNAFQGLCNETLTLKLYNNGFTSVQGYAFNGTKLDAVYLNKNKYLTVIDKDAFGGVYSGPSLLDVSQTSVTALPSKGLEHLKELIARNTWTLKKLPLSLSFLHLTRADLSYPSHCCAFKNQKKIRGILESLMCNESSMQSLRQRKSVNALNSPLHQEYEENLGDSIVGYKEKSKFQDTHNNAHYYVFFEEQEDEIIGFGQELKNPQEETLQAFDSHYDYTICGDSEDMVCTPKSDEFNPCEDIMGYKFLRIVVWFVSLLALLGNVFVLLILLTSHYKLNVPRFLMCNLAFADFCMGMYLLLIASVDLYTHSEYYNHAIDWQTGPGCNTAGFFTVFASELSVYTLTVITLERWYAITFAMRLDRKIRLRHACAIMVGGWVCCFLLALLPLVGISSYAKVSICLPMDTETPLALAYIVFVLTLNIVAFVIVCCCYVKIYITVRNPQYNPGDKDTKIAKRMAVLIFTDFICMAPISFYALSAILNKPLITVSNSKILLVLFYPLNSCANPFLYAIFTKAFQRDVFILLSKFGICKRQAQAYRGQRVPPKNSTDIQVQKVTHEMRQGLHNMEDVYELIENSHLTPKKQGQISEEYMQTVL
How it was run: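 Compounds are titrated over 15 concentrations, in triplicate, onto TSHR-HEK293 cells seeded at 800/well. Plates sit 30 min at room temperature before cAMP-d2 and anti-cAMP cryptate are added; signal is read after a further hour.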

[11] = qHTS assay to identify small molecule agonists of the hypoxia (HIF-1) signaling pathway - cell viability counter screen (AID 1224844; calls by dose curve; also: nearly all actives have a fitted effect of over 50% in size)
How it was run: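 HRE-bla ME-180; 0.5% dFBS; cpd 17 h, 37C, 5% CO2; CellTiter-Glo lum., 30 min RT, post-FRET read, same wells.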

[12] = qHTS assay to identify small molecule agonists of H2AX (AID 1224845; active = well fitted activation curve with a large enough effect in the signal ratio in the repeat runs, not every such curve was filed as active; the % refers to the signal ratio)
How it was run: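 Wild-type CHO-K1 cells plated overnight, then exposed 3 hr at 37C to compounds at 15 concentrations (0.76% DMSO). Lysed, then HTRF anti-pH2AX(S139)-cryptate/anti-H2AX-d2 detection after 24 hr at room temperature; emissions 665 and 620 nm.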

[13] = qHTS assay to identify small molecule agonists of the hypoxia (HIF-1) signaling pathway (AID 1224846; active = well fitted activation curve with a large enough effect in the signal ratio in the repeat runs, not every such curve was filed as active; the % refers to the signal ratio)
How it was run: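 Reporter induction in HRE-bla ME-180 cells is taken as agonism: cells sit 5 hrs after plating, receive compounds or DMSO only, incubate 17 hrs at 37C under 5% CO2, and are loaded with CCF4-AM for beta-lactamase FRET measurement.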

[14] = qHTS assay to identify small molecule agonists of H2AX - cell viability counter screen (AID 1224847; calls by dose curve; also: top concentration of the series differs between compounds; nearly all actives have a fitted effect of over 30% in size)
How it was run: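 Read-out: CellTiter-Glo luminescence, 30 min RT. Cells: wild-type CHO-K1, 1000/well, 10% FBS, plated overnight at 37C. Treatment: 15 concentrations, 3 hr, 37C, 0.76% DMSO.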

[15] = qHTS assay to identify small molecule antagonists of the estrogen related receptor (ERR) signaling pathway from Tox21 library (AID 1224848); also: nearly all actives have a fitted effect of over 50% in size
How it was run: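 First, 2,000 ERR cells per well were plated and held 6 h at 37 C/5% CO2. Next, compounds in DMSO were pinned in and left 18 h at 37 C. Finally, ONE-Glo was added and luminescence read after 30 min at room temperature.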

[16] = qHTS assay to identify small molecule agonists of the estrogen related receptor (ERR) signaling pathway from Tox21 library (AID 1224849; calls by dose curve; also: nearly all actives have a fitted effect of over 15% in size); details: ERR reporter cell line, ONE-Glo luciferase, 18 h; at 92.4 µM (top of the series) unless noted
How it was run: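 Tox21 compounds tested for ERR agonism in an NTP reporter cell line: 18 h treatment at 37 C, then ONE-Glo luminescence.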

[17] = qHTS RealTime-Glo MT Cell Viability Assay in HepG2 cells - 24 hour (AID 1224867); also: nearly all actives have a fitted effect of over 50% in size
How it was run: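 Cell number in HepG2 cultures estimated from NanoLuc luminescence generated by metabolic reduction of a prosubstrate by living cells. The homogeneous, nonlytic format allowed repeated reads at 0, 8, 16, 24, 32 and 40 h of compound exposure.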

[18] = qHTS RealTime-Glo MT Cell Viability Assay in HEK293 cells - 32 hour (AID 1224868); also: nearly all actives have a fitted effect of over 50% in size; also: potency is read from the fitted curve at half-maximal effect
How it was run: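 Homogeneous bioluminescent viability format in HEK293 cells (600 cells/well). Following 5 h at 37 C/5% CO2, 23 nL compound was pintooled; the signal was measured repeatedly during 40 h incubation.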

[19] = A CellTox Green Cytotoxicity Assay to monitor cytotoxicity in HEK293 cells - 0 hour (AID 1224869); also: nearly all actives have a fitted effect of over 50% in size
How it was run: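 Tox21 screen in HEK293: membrane-impermeant cyanine dye fluoresces on binding dead-cell DNA; compound pinned 5 h post-seeding, plates held at 37 C, signal read repeatedly through 40 h.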

[20] = qHTS RealTime-Glo MT Cell Viability Assay in HepG2 cells - 40 hour (AID 1224870); also: nearly all actives have a fitted effect of over 50% in size
How it was run: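 HepG2 cells mixed with RealTime-Glo MT reagents (NanoLuc plus cell-permeant prosubstrate) were seeded at 600 cells/well, incubated 5 h at 37 C/5% CO2, then pinned with compounds in DMSO; nonlytic luminescence tracked viability during 40 h treatment.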
% is scaled to controls: 0 for no effect and ±100 for the full control effect.

COC(=O)c1cc(Cl)ccc1NS(=O)(=O)C(F)(F)F
inactive: Potency [1] | Potency [2] | Potency [3] | Potency [4] | Potency [5] | Potency [6] | Potency [7] | Potency [8] | Potency [9] | Potency [10] | Potency [11] | Potency [12] | outcome [13] | Potency [14] | Potency [15] | activity change, positive = activation [16] 6.47% [at 42.5 µM] | Potency [17] | Potency [18] | Potency [19] | Potency [20]

CC(C)CCCCCOC(=O)CCCCC(=O)OCCCCCC(C)C
inactive: Potency [1] | Potency [2] | Potency [3] | Potency [4] | Potency [5] | Potency [6] | Potency [7] | Potency [8] | Potency [9] | Potency [11] | Potency [12] | outcome [13] | Potency [14] | Potency [15] | activity change, positive = activation [16] -6.86% | Potency [17] | Potency [19] | Potency [20]

CC(C)c1nnc2ccc(-c3ocnc3-c3cc(F)ccc3F)cn12
inactive: Potency [1] | Potency [2] | Potency [3] | Potency [4] | Potency [5] | Potency [7] | Potency [9] | Potency [10] | Potency [11] | outcome [13] | activity change, positive = activation [16] -31.4% | Potency [17] | Potency [20]
active: Potency [6] 48.6 µM | Potency [18] 21.9 µM

CCN(Cc1cccc(S(=O)(=O)O)c1)c1ccc(C(=C2C=CC(=[N+](CC)Cc3cccc(S(=O)(=O)[O-])c3)C=C2)c2ccccc2)cc1
inactive: Potency [1] | Potency [3] | Potency [4] | Potency [5] | Potency [6] | Potency [7] | Potency [8] | Potency [9] | Potency [10] | Potency [11] | outcome [13] | Potency [14] | activity change, positive = activation [16] 1.85% [at 42.5 µM] | Potency [17] | Potency [18] | Potency [19] | Potency [20]
active: Potency [2] 22.3 µM

CCCCC(=O)O[C@]1(C(=O)CO)CC[C@H]2[C@@H]3CCC4=CC(=O)CC[C@]4(C)[C@H]3[C@@H](O)C[C@@]21C
inactive: Potency [1] | Potency [2] | Potency [3] | Potency [4] | Potency [5] | Potency [6] | Potency [7] | Potency [8] | Potency [9] | Potency [10] | Potency [11] | Potency [12] | Potency [14] | activity change, positive = activation [16] -22.8% [at 42.5 µM] | Potency [17] | Potency [18] | Potency [19] | Potency [20]

OC/C(Br)=C(\Br)CO
inactive: Potency [1] | Potency [2] | Potency [3] | Potency [4] | Potency [5] | Potency [6] | Potency [7] | Potency [8] | Potency [9] | Potency [10] | Potency [11] | Potency [12] | outcome [13] | Potency [14] | activity change, positive = activation [16] 1.63% | Potency [17] | Potency [18] | Potency [19] | Potency [20]

CCCCC(CC)CNCC(CC)CCCC (stereo not drawn)
inactive: Potency [1] | Potency [2] | Potency [3] | Potency [4] | Potency [5] | Potency [6] | Potency [7] | Potency [8] | Potency [9] | Potency [10] | Potency [11] | Potency [12] | outcome [13] | Potency [14] | Potency [15] | activity change, positive = activation [16] 4.2% | Potency [17] | Potency [18] | Potency [19] | Potency [20]
